Measured values taken from PubChem BioAssay (NCATS).
Inconclusive results are not listed. Active and inactive are the calls of the source. Unless noted, calls follow the shape of the dose curve; as a rule, active = well fitted curve in either direction with a large enough effect (not every such curve was filed as active); inconclusive = small, poorly fitted or top-dose-only effect, or another doubt; inactive = flat fitted curve, though single readings scatter.

What was measured:
[1] = AP1 Signaling Pathway (AID 357);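 also: ME-180 reporter cells stimulated with EGF at its EC50 level; % is scaled to controls: 0 for no effect and ±100 for the full control effect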
Outline: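 Titration-series screen for positive or negative modulators of EC50 EGF-induced signaling in ME-180 cells carrying an AP-1-driven beta-lactamase reporter. After 5 hours at 37 degrees Celsius, CCF4 460nm/530nm emission ratio gave %Activity; AC50 values derived.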

[2] = target: Cytochrome P450 1A2 (Homo sapiens) (UniProt P05177); experiment: p450-cyp1a2 (AID 410; calls by dose curve; also: potency is read from the fitted curve at half-maximal effect;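 as to activity change, negative = inhibition: -100% = full effect of reference inhibitor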)
Sequence of Cytochrome P450 1A2 (Homo sapiens) (P05177 whole entry, looked up): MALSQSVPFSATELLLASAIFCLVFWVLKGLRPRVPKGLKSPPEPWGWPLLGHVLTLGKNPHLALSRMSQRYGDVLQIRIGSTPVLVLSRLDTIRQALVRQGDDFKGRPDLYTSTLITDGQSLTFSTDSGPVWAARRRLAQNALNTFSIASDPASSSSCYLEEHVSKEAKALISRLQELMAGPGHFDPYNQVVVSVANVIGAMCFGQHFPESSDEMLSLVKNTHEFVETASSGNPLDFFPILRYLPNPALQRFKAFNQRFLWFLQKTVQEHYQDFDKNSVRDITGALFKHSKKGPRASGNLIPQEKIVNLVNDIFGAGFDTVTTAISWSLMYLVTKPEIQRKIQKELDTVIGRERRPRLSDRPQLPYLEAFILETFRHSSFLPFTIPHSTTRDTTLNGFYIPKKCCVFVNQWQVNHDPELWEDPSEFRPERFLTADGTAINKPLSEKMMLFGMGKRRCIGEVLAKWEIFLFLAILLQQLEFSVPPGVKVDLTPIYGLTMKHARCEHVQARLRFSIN
Outline: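 Luminescent demethylation readout: Luciferin-ME (100uM, equal to Km) turned over by 20nM CYP1A2 for 60 min at room temperature after NADPH regeneration addition, following 10 min compound preincubation. Normalization used 57 uM furafylline as full inhibition.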

[3] = NFAT Signaling Pathway (AID 444); conditions: Jurkat NFAT-bla M1, carbachol, beta-lactamase ratio, 5 h; at 17.2 µM (top of the series) unless noted;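 also: carbachol stimulus at about its EC50 of 1 µM final; % is scaled to controls: 0 for no effect and ±100 for the full control effect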
Outline: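 Jurkat cells carrying an NFAT-driven β-lactamase reporter and co-transfected muscarinic M1 receptor were treated with compound plus carbachol (1 uM final, an EC50 level) for 5 h at 37 °C. CCF4 loading followed for 1 h at RT; 460/530 nm ratio gave %activity.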

[4] = Stat Signaling Pathway (AID 446);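 also: ME-180 cervical cancer cells given 40 pM IL-6 alongside compound; SIE-controlled beta-lactamase reporter measured as 460/530 nm FRET emission ratio; % is scaled to controls: 0 for no effect and ±100 for the full control effect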
Outline: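 FRET read-out (405 nm excitation, 460/530 nm emission) of a beta-lactamase reporter under a STAT-inducible element in ME-180 cervical carcinoma cells. Cells with compound receive 40 pM IL-6 for 5 h. Values are normalised to AC90 stimulation and AC90 JAK-inhibitor controls.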

[5] = target: Glucocorticoid receptor (Homo sapiens) (UniProt P04150); experiment: GR-GFP Redistribution (AID 450;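 active = compounds whose dose series gives a full or clear partial fitted curve of increased nuclear translocation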; also: potency is read from the fitted curve at half-maximal effect); conditions: U2OS GR-GFP nuclear translocation, laser cytometry, 2 h
Sequence of Glucocorticoid receptor (Homo sapiens) (P04150 whole entry, looked up, the tested form may be a part): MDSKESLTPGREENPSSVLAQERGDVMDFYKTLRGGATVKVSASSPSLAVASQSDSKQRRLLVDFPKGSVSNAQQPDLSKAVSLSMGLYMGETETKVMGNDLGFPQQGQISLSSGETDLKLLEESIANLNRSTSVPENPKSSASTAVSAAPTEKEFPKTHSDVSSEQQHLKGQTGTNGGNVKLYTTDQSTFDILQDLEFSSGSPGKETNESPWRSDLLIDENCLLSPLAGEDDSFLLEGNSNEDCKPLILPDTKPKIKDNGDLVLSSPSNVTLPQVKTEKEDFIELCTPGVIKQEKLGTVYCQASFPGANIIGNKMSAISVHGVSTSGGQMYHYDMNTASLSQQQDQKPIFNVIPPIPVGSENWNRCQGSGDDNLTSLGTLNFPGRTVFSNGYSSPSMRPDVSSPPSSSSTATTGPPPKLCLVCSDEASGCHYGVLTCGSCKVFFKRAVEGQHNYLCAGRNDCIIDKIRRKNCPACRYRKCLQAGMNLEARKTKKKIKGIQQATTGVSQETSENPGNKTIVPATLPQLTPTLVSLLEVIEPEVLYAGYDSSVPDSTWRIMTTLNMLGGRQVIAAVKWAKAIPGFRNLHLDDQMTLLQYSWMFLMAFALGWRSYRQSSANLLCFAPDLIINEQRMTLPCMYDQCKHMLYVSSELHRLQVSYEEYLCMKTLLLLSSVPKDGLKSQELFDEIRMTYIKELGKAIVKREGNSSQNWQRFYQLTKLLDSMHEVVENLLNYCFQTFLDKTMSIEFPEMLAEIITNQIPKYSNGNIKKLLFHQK

[6] = target: Glucocorticoid receptor (Homo sapiens) (UniProt P04150); experiment: GR-EFC Redistribution (AID 451; calls by dose curve; also: potency is read from the fitted curve at half-maximal effect); conditions: CHO-K1 GR-EFC translocation, beta-gal luminescence, 2 h
Outline: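 CHO-K1 cells stably expressing nuclear-localized β-gal enzyme acceptor and GR fused C-terminally to the enzyme donor fragment; ligand-driven nuclear translocation restores β-gal by complementation. Compounds titrated up to 46 uM final, 2 h at 37 °C; luminescence read.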

[7] = target: Mitogen-activated protein kinase 10 (Mus musculus) (UniProt Q61831); experiment: JNK3 AlphaScreen Assay (AID 530);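 also: kinase came from lysate of stimulated human HepG2 cells; signal reports phosphorylation of biotinylated GST-cJun 1-79 at Ser73 with 10 µM ATP; % is scaled to controls: 0 for no effect and ±100 for the full control effect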
Outline: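 Phosphorylation of biotinylated GST-cJun(1-79) at Ser73 is measured by AlphaScreen proximity luminescence. Enzyme is JNK3 in HepG2 lysates activated with interleukin-1beta and tumor necrosis factor alpha; ATP is 10 uM final.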

[8] = target: Lysosomal acid glucosylceramidase (Homo sapiens) (UniProt P04062); experiment: Glucocerebrosidase-p2 (AID 348; in the data active = potency below about 10 µM; also: potency is read from the fitted curve at half-maximal effect); conditions: purified GBA, blue fluorogenic substrate, 40 min
Sequence of Lysosomal acid glucosylceramidase (Homo sapiens) (P04062 whole entry, looked up): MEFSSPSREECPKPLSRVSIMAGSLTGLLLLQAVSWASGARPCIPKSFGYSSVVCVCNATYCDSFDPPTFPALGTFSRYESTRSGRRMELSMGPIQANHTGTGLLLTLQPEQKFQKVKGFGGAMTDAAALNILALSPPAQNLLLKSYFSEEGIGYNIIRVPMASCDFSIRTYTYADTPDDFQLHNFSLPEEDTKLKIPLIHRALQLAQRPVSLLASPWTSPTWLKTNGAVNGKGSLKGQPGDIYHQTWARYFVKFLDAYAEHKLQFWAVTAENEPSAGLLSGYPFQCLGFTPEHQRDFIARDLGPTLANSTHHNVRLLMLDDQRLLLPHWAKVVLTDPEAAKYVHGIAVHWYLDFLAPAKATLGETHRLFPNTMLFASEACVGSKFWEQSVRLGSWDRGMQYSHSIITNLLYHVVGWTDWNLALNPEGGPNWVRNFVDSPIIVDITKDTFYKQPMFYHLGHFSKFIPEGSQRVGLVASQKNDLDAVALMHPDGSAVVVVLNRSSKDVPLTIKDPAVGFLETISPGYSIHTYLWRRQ
Outline: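 Normal human glucocerebrosidase (0.2 nM) with blue fluorogenic substrate (80 uM final) in citrate/phosphate pH 5.9 with 10mM sodium taurocholate, 0.01% tween-20; 40 min RT, NaOH/glycine stop; fluorescence Ex 365/Em 440; AC50 from a titration from 0.6 nM upwards.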

Cc1c(-c2ccccc2)oc2c(C(=O)OCCN3CCCCC3)cccc2c1=O
inactive: outcome [1] | activity change, negative = inhibition [3] -3.52% | outcome [4] | Potency [5] > 20.6 µM | Potency [6] > 20.6 µM | Potency [7]
active: Potency [2] 6.31 µM

N=C(N)N1CCc2ccccc2C1
inactive: outcome [1] | Potency [2] | activity change, negative = inhibition [3] -7.74% | outcome [4] | Potency [5] > 20.6 µM | Potency [6] > 20.6 µM | Potency [7]

CN1CCC[C@@H]1CCO[C@](C)(c1ccccc1)c1ccc(Cl)cc1
inactive: outcome [1] | Potency [2] | outcome [4] | Potency [7]

O=C(CCCN1CC=C(n2c(=O)[nH]c3ccccc32)CC1)c1ccc(F)cc1
inactive: outcome [1] | Potency [2] | activity change, negative = inhibition [3] -14.9% | outcome [4] | Potency [5] > 20.6 µM | Potency [6] > 20.6 µM | Potency [7]

COc1cc(C(=O)NCc2ccc(OCCN(C)C)cc2)cc(OC)c1OC
inactive: outcome [1] | Potency [2] | activity change, negative = inhibition [3] -15.8% | outcome [4] | Potency [5] > 20.6 µM | Potency [6] > 20.6 µM | Potency [7]

NS(=O)(=O)Cc1noc2ccccc12
inactive: outcome [1] | Potency [2] | activity change, negative = inhibition [3] -5.42% [at 38 µM] | outcome [4] | Potency [5] > 46 µM | Potency [6] > 46 µM | Potency [7]

NS(=O)(=O)c1cc(C(=O)O)cc(N2CCCC2)c1Oc1ccccc1
active: Potency [5] 2.81 µM
inactive: outcome [1] | Potency [2] | activity change, negative = inhibition [3] -7.88% | outcome [4] | Potency [6] > 20.6 µM | Potency [7]

O=C(O)CCc1nc2ccccc2[nH]1
inactive: Potency [8] > 11.4 µM | outcome [1] | activity change, negative = inhibition [3] 5.96% [at 7.69 µM] | outcome [4] | Potency [7]

CC(=O)OC[C@H]1O[C@@H](n2ncc(=O)[nH]c2=O)[C@H](OC(C)=O)[C@@H]1OC(C)=O
inactive: outcome [1] | activity change, negative = inhibition [3] -22.9% | outcome [4] | Potency [5] > 20.6 µM

CC[N+](C)(CC)CCOC(=O)C(O)(c1ccccc1)C1CCCCC1 (stereo unspecified)
active: activity change, negative = inhibition [3] -95.5%
inactive: outcome [1] | outcome [4] | Potency [5] > 20.6 µM

CCOC(=O)c1ccc(N)cc1
active: Potency [2] 2 µM
inactive: outcome [1] | activity change, negative = inhibition [3] -2.56% | outcome [4] | Potency [5] > 20.6 µM | Potency [6] > 20.6 µM | Potency [7]
